# From publication PMC11006913
# Residue numbers refer to the chain shown, from its start.
# Columns and labels:
# Experiment in all cases: PBM; 200 nM protein, PBS
# Settings in all cases: dsDNA, one strand shown
# [1] = target: T1, SIX6 (Homo sapiens, UniProt O95475 114-200, L167I)
# T1 sequence: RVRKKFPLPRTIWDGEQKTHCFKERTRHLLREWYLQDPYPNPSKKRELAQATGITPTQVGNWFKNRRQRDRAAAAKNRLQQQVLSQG
# [2] = target: T2, SIX6 (Homo sapiens, UniProt O95475 114-200, H141N)
# T2 sequence: T1 sequence with H28N, I54L
# [3] = target: T3, SIX6 (Homo sapiens, UniProt O95475 114-200, L167M)
# T3 sequence: T1 sequence with I54M
# [4] = target: T4, SIX6 (Homo sapiens, UniProt O95475 114-200, T165G)
# T4 sequence: T1 sequence with T52G, I54L
# [5] = target: T5, SIX6 (Homo sapiens, UniProt O95475 114-200, L167V)
# T5 sequence: T1 sequence with I54V
# [6] = target: T6, SIX6 (Homo sapiens, UniProt O95475 114-200)
# T6 sequence: T1 sequence with I54L
# [7] = target: T7, SIX6 (Homo sapiens, UniProt O95475 114-200, T165I)
# T7 sequence: T1 sequence with T52I, I54L
# [8] = target: T8, SIX6 (Homo sapiens, UniProt O95475 114-200, L143V)
# T8 sequence: T1 sequence with L30V, I54L
# [9] = target: T9, SIX6 (Homo sapiens, UniProt O95475 114-200, T165P)
# T9 sequence: T1 sequence with T52P, I54L
# [10] = target: T10, SIX6 (Homo sapiens, UniProt O95475 114-200, T139Q)
# T10 sequence: T1 sequence with T26Q, I54L
# [11] = target: T11, SIX6 (Homo sapiens, UniProt O95475 114-200, L143I)
# T11 sequence: T1 sequence with L30I, I54L
# [12] = target: T12, SIX6 (Homo sapiens, UniProt O95475 114-200, T165A)
# T12 sequence: T1 sequence with T52A, I54L
# [13] = target: T13, SIX6 (Homo sapiens, UniProt O95475 114-200, L143M)
# T13 sequence: T1 sequence with L30M, I54L
# [14] = target: HOXA7 (Homo sapiens, UniProt P31268 116-202)
# [15] = target: HOXA7 (Homo sapiens, UniProt P31268 116-202, W177C)
# Chain of HOXA7 (Homo sapiens, UniProt P31268 116-202, W177C) (P31268 116-202 W177C): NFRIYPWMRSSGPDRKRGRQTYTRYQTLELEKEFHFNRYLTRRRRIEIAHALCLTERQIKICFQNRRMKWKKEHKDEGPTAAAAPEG
# Chain of HOXA7 (Homo sapiens, UniProt P31268 116-202) (P31268 116-202): as the sequence (P31268 116-202 W177C) above, with C62W counted along it
sequence,measurement,setting,value
CTATACTA,binding signal,[1],"10.2 upbm affinity estimate (log intensity, higher = more binding, comparable within an allelic series)"
same,binding signal,[2],"10.1 upbm affinity estimate (log intensity, higher = more binding, comparable within an allelic series)"
same,binding signal,[3],"10.2 upbm affinity estimate (log intensity, higher = more binding, comparable within an allelic series)"
same,binding signal,[4],"10.2 upbm affinity estimate (log intensity, higher = more binding, comparable within an allelic series)"
same,binding signal,[5],"10.1 upbm affinity estimate (log intensity, higher = more binding, comparable within an allelic series)"
same,binding signal,[6],"10.2 upbm affinity estimate (log intensity, higher = more binding, comparable within an allelic series)"
same,binding signal,[7],"10.1 upbm affinity estimate (log intensity, higher = more binding, comparable within an allelic series)"
ATACCTCC,binding signal,[1],"10.3 upbm affinity estimate (log intensity, higher = more binding, comparable within an allelic series)"
same,binding signal,[8],"9.86 upbm affinity estimate (log intensity, higher = more binding, comparable within an allelic series)"
same,binding signal,[2],"10.4 upbm affinity estimate (log intensity, higher = more binding, comparable within an allelic series)"
same,binding signal,[9],"9.38 upbm affinity estimate (log intensity, higher = more binding, comparable within an allelic series)"
same,binding signal,[4],"10.5 upbm affinity estimate (log intensity, higher = more binding, comparable within an allelic series)"
same,binding signal,[10],"10.5 upbm affinity estimate (log intensity, higher = more binding, comparable within an allelic series)"
same,binding signal,[6],"10.4 upbm affinity estimate (log intensity, higher = more binding, comparable within an allelic series)"
GGATAGTA,binding signal,[1],"10.4 upbm affinity estimate (log intensity, higher = more binding, comparable within an allelic series)"
same,binding signal,[2],"10.3 upbm affinity estimate (log intensity, higher = more binding, comparable within an allelic series)"
same,binding signal,[9],"9.87 upbm affinity estimate (log intensity, higher = more binding, comparable within an allelic series)"
same,binding signal,[3],"10.3 upbm affinity estimate (log intensity, higher = more binding, comparable within an allelic series)"
same,binding signal,[11],"10.2 upbm affinity estimate (log intensity, higher = more binding, comparable within an allelic series)"
same,binding signal,[4],"10.4 upbm affinity estimate (log intensity, higher = more binding, comparable within an allelic series)"
same,binding signal,[10],"10.6 upbm affinity estimate (log intensity, higher = more binding, comparable within an allelic series)"
same,binding signal,[5],"10.3 upbm affinity estimate (log intensity, higher = more binding, comparable within an allelic series)"
same,binding signal,[6],"10.4 upbm affinity estimate (log intensity, higher = more binding, comparable within an allelic series)"
same,binding signal,[7],"10.3 upbm affinity estimate (log intensity, higher = more binding, comparable within an allelic series)"
CGGTGTCA,binding signal,[1],"10.3 upbm affinity estimate (log intensity, higher = more binding, comparable within an allelic series)"
same,binding signal,[9],"9.3 upbm affinity estimate (log intensity, higher = more binding, comparable within an allelic series)"
same,binding signal,[3],"9.76 upbm affinity estimate (log intensity, higher = more binding, comparable within an allelic series)"
same,binding signal,[12],"11.1 upbm affinity estimate (log intensity, higher = more binding, comparable within an allelic series)"
ACGGATCC,binding signal,[1],"10.2 upbm affinity estimate (log intensity, higher = more binding, comparable within an allelic series)"
same,binding signal,[8],"9.67 upbm affinity estimate (log intensity, higher = more binding, comparable within an allelic series)"
same,binding signal,[2],"10.1 upbm affinity estimate (log intensity, higher = more binding, comparable within an allelic series)"
same,binding signal,[9],"9.26 upbm affinity estimate (log intensity, higher = more binding, comparable within an allelic series)"
same,binding signal,[10],"10.5 upbm affinity estimate (log intensity, higher = more binding, comparable within an allelic series)"
same,binding signal,[5],"10 upbm affinity estimate (log intensity, higher = more binding, comparable within an allelic series)"
same,binding signal,[6],"10.2 upbm affinity estimate (log intensity, higher = more binding, comparable within an allelic series)"
ACTATACG,binding signal,[1],"10 upbm affinity estimate (log intensity, higher = more binding, comparable within an allelic series)"
same,binding signal,[2],"10 upbm affinity estimate (log intensity, higher = more binding, comparable within an allelic series)"
same,binding signal,[3],"10.1 upbm affinity estimate (log intensity, higher = more binding, comparable within an allelic series)"
same,binding signal,[4],"9.95 upbm affinity estimate (log intensity, higher = more binding, comparable within an allelic series)"
same,binding signal,[12],"10 upbm affinity estimate (log intensity, higher = more binding, comparable within an allelic series)"
same,binding signal,[5],"10 upbm affinity estimate (log intensity, higher = more binding, comparable within an allelic series)"
same,binding signal,[6],"10.1 upbm affinity estimate (log intensity, higher = more binding, comparable within an allelic series)"
same,binding signal,[7],"9.99 upbm affinity estimate (log intensity, higher = more binding, comparable within an allelic series)"
AAGGTATC,binding signal,[1],"11.1 upbm affinity estimate (log intensity, higher = more binding, comparable within an allelic series)"
same,binding signal,[2],"11 upbm affinity estimate (log intensity, higher = more binding, comparable within an allelic series)"
ACGGATAG,binding signal,[1],"10.1 upbm affinity estimate (log intensity, higher = more binding, comparable within an allelic series)"
same,binding signal,[8],"9.74 upbm affinity estimate (log intensity, higher = more binding, comparable within an allelic series)"
same,binding signal,[2],"10 upbm affinity estimate (log intensity, higher = more binding, comparable within an allelic series)"
same,binding signal,[9],"9.43 upbm affinity estimate (log intensity, higher = more binding, comparable within an allelic series)"
same,binding signal,[11],"9.74 upbm affinity estimate (log intensity, higher = more binding, comparable within an allelic series)"
same,binding signal,[4],"10 upbm affinity estimate (log intensity, higher = more binding, comparable within an allelic series)"
same,binding signal,[6],"10.2 upbm affinity estimate (log intensity, higher = more binding, comparable within an allelic series)"
CCGTATCA,binding signal,[1],"11.1 upbm affinity estimate (log intensity, higher = more binding, comparable within an allelic series)"
same,binding signal,[2],"11.1 upbm affinity estimate (log intensity, higher = more binding, comparable within an allelic series)"
same,binding signal,[4],"11.1 upbm affinity estimate (log intensity, higher = more binding, comparable within an allelic series)"
same,binding signal,[10],"11.1 upbm affinity estimate (log intensity, higher = more binding, comparable within an allelic series)"
same,binding signal,[12],"11.1 upbm affinity estimate (log intensity, higher = more binding, comparable within an allelic series)"
same,binding signal,[7],"10.9 upbm affinity estimate (log intensity, higher = more binding, comparable within an allelic series)"
CGGATAAA,binding signal,[1],"10.4 upbm affinity estimate (log intensity, higher = more binding, comparable within an allelic series)"
same,binding signal,[2],"10.3 upbm affinity estimate (log intensity, higher = more binding, comparable within an allelic series)"
same,binding signal,[9],"9.86 upbm affinity estimate (log intensity, higher = more binding, comparable within an allelic series)"
same,binding signal,[3],"10.4 upbm affinity estimate (log intensity, higher = more binding, comparable within an allelic series)"
same,binding signal,[13],"10.5 upbm affinity estimate (log intensity, higher = more binding, comparable within an allelic series)"
same,binding signal,[11],"10 upbm affinity estimate (log intensity, higher = more binding, comparable within an allelic series)"
same,binding signal,[12],"10.3 upbm affinity estimate (log intensity, higher = more binding, comparable within an allelic series)"
same,binding signal,[5],"10.2 upbm affinity estimate (log intensity, higher = more binding, comparable within an allelic series)"
same,binding signal,[6],"10.4 upbm affinity estimate (log intensity, higher = more binding, comparable within an allelic series)"
same,binding signal,[7],"10.3 upbm affinity estimate (log intensity, higher = more binding, comparable within an allelic series)"
AAGTGATA,binding signal,[1],"11.2 upbm affinity estimate (log intensity, higher = more binding, comparable within an allelic series)"
same,binding signal,[2],"11.1 upbm affinity estimate (log intensity, higher = more binding, comparable within an allelic series)"
same,binding signal,[13],"11 upbm affinity estimate (log intensity, higher = more binding, comparable within an allelic series)"
same,binding signal,[4],"11.1 upbm affinity estimate (log intensity, higher = more binding, comparable within an allelic series)"
same,binding signal,[12],"11.1 upbm affinity estimate (log intensity, higher = more binding, comparable within an allelic series)"
same,binding signal,[5],"10.9 upbm affinity estimate (log intensity, higher = more binding, comparable within an allelic series)"
same,binding signal,[7],"11 upbm affinity estimate (log intensity, higher = more binding, comparable within an allelic series)"
AATACGAT,binding signal,[1],"10.6 upbm affinity estimate (log intensity, higher = more binding, comparable within an allelic series)"
same,binding signal,[14],"9.45 upbm affinity estimate (log intensity, higher = more binding, comparable within an allelic series)"
same,binding signal,[2],"10.5 upbm affinity estimate (log intensity, higher = more binding, comparable within an allelic series)"
same,binding signal,[9],"9.88 upbm affinity estimate (log intensity, higher = more binding, comparable within an allelic series)"
same,binding signal,[3],"10.3 upbm affinity estimate (log intensity, higher = more binding, comparable within an allelic series)"
same,binding signal,[13],"10.5 upbm affinity estimate (log intensity, higher = more binding, comparable within an allelic series)"
same,binding signal,[11],"10.1 upbm affinity estimate (log intensity, higher = more binding, comparable within an allelic series)"
same,binding signal,[4],"10.5 upbm affinity estimate (log intensity, higher = more binding, comparable within an allelic series)"
same,binding signal,[10],"10.7 upbm affinity estimate (log intensity, higher = more binding, comparable within an allelic series)"
same,binding signal,[12],"10.5 upbm affinity estimate (log intensity, higher = more binding, comparable within an allelic series)"
same,binding signal,[5],"10.3 upbm affinity estimate (log intensity, higher = more binding, comparable within an allelic series)"
same,binding signal,[6],"10.5 upbm affinity estimate (log intensity, higher = more binding, comparable within an allelic series)"
same,binding signal,[7],"10.4 upbm affinity estimate (log intensity, higher = more binding, comparable within an allelic series)"
same,binding signal,[15],"8.84 upbm affinity estimate (log intensity, higher = more binding, comparable within an allelic series)"
AGTATCAA,binding signal,[1],"11.1 upbm affinity estimate (log intensity, higher = more binding, comparable within an allelic series)"
same,binding signal,[2],"11.1 upbm affinity estimate (log intensity, higher = more binding, comparable within an allelic series)"
same,binding signal,[4],"11.1 upbm affinity estimate (log intensity, higher = more binding, comparable within an allelic series)"
same,binding signal,[12],"11.1 upbm affinity estimate (log intensity, higher = more binding, comparable within an allelic series)"
GATCTTCA,binding signal,[1],"10.3 upbm affinity estimate (log intensity, higher = more binding, comparable within an allelic series)"
same,binding signal,[2],"10.3 upbm affinity estimate (log intensity, higher = more binding, comparable within an allelic series)"
same,binding signal,[9],"9.68 upbm affinity estimate (log intensity, higher = more binding, comparable within an allelic series)"
same,binding signal,[4],"10.3 upbm affinity estimate (log intensity, higher = more binding, comparable within an allelic series)"
same,binding signal,[10],"10.4 upbm affinity estimate (log intensity, higher = more binding, comparable within an allelic series)"
same,binding signal,[5],"10.2 upbm affinity estimate (log intensity, higher = more binding, comparable within an allelic series)"
same,binding signal,[6],"10.3 upbm affinity estimate (log intensity, higher = more binding, comparable within an allelic series)"
GGTGTCAC,binding signal,[1],"10.3 upbm affinity estimate (log intensity, higher = more binding, comparable within an allelic series)"
same,binding signal,[3],"9.69 upbm affinity estimate (log intensity, higher = more binding, comparable within an allelic series)"
same,binding signal,[4],"11.1 upbm affinity estimate (log intensity, higher = more binding, comparable within an allelic series)"
same,binding signal,[12],"11.1 upbm affinity estimate (log intensity, higher = more binding, comparable within an allelic series)"
GGGTGTCA,binding signal,[1],"10.4 upbm affinity estimate (log intensity, higher = more binding, comparable within an allelic series)"
same,binding signal,[9],"9.2 upbm affinity estimate (log intensity, higher = more binding, comparable within an allelic series)"
same,binding signal,[3],"9.79 upbm affinity estimate (log intensity, higher = more binding, comparable within an allelic series)"
same,binding signal,[4],"11.1 upbm affinity estimate (log intensity, higher = more binding, comparable within an allelic series)"
same,binding signal,[12],"11.1 upbm affinity estimate (log intensity, higher = more binding, comparable within an allelic series)"
